This note sets out measurements from PubChem BioAssay (NCATS).

Results filed as inconclusive are left out. A call without a number means that no potency is given here. A number with no mark means an inactive call. Activity calls are given as the source filed them. Calls come from the whole dose curve; as a rule, active = well fitted curve in the direction sought with a large enough effect; inconclusive = small, poorly fitted or top-dose-only effect, or another doubt; inactive = no such curve, though single readings can be large; an effect the other way counts as inactive or inconclusive.

In one experiment the test system is Zika virus NS2B-NS3 protease. The experiment can be described thus: Primary screen GU AMC qHTS for Zika virus inhibitors (AID 1347154). Note: nearly all actives have a fitted effect of over 70% in size. The following applies: Zika NS2B-NS3 unlinked protease, AMC fluorogenic substrate; series mostly up to 54.1 µM. In outline:
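Unlinked Zika NS2B hydrophilic domain/NS3 protease domain noncovalent complex (25 nM final) in 10 mM Tris-HCl pH 8.0, 0.01% Tween 20, with AMC peptide substrate. Fluorescence (ex 340, em 450 nm) change over 15 min, room temperature; percent inhibition fitted to 4-parameter Hill equation.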
On the technique in general: qHTS replaces the single test concentration by a dilution series.
On to `O[C@@H]1CCCN2C[C@@H](O)[C@@H](O)C12` (some centres not stated), for which the Potency result is “inactive”.
In the case of `CCCCC/C=C\C/C=C\C/C=C\CCCCCCC(=O)NCCO`, the activity change, negative = inhibition was 14.4% [at 6.83 µM].
For the compound `Cc1[nH]c2ccc(Cl)cc2c1C1=CCNCC1`, the Potency entry was “inactive”.
In the case of H-YPFVEPI-OH, the activity change, negative = inhibition was -10.5% [at 6.83 µM].
On to `C[C@@H]1O[C@H](C[N+](C)(C)C)C[C@@H]1O`, for which the Potency result was “inactive”.
`CCc1cccc(CC)c1NC1=NCCN1`: the Potency result is “inactive”.
Same read-out and setting: next, `O=C(O)CCC(CP(=O)(O)O)C(=O)O` (configuration not stated): “inactive”; `C=CCN1CCC23c4c5ccc(O)c4OC2/C(=N/N=C2\CCC4(O)C6Cc7ccc(O)c8c7C4(CCN6CC=C)C2O8)CCC3(O)C1C5` (configuration not stated): “inactive”.
On to `COC[C@H]([C@@H](O)[C@@H](O)C(=O)NCC[C@@H](C)c1nc(/C=C/C[C@H]2OC3(C[C@H](O)[C@H]2C)OC([C@@H](C[C@@H](O)[C@@H](C)[C@@H](O)[C@@H](C)/C=C(C)/C(C)=C/C=C/C(C)=C\C#N)OC)[C@@H](OP(=O)(O)O)C3(C)C)co1)N(C)C` (some centres not stated), for which the activity change, negative = inhibition was 9.25% [at 4.99 µM].
Same read-out and setting: the figure for `CCCCCCCCCCCCCCCCOC[C@H](COP(=O)([O-])OCC[N+](C)(C)C)OC(C)=O` is -0.0514% [at 6.83 µM].
As to `CC(Cc1cccc(C(F)(F)F)c1)NCCCc1ccccc1` (configuration not stated), the Potency entry is “inactive”.
On the same count and under the same terms, the entry for `O=C1CSC(c2ccccc2Cl)c2cc(Cl)ccc2N1` (configuration not stated) is “inactive”.
Take `COc1cc(OC2CCN(C(C)=O)CC2)ccc1C(=O)N1CCC(N2C(=O)OCc3ccccc32)CC1`: the Potency entry was “inactive”.
Same read-out and setting: the entry for `C/C=C1/C[N@@+]2(C)CC[C@]34C(=C(C=O)[C@H]1C[C@H]32)Nc1ccccc14` is “inactive”.
The same measure, in the same setting: the entry for `CCCCCCC[n+]1ccc(-c2cc[n+](CCCCCCC)cc2)cc1` is “inactive”.
The same measure, in the same setting: next, `CC(C)(C)NC[C@H](O)COc1cccc2[nH]c(C#N)cc12`: “inactive”.
With `CNc1ccc2oc(C[C@H]3O[C@]4(CC[C@H]3C)O[C@H]([C@H](C)C(=O)c3ccc[nH]3)[C@H](C)C[C@H]4C)nc2c1C(=O)O`, the Potency entry was “inactive”.
Same read-out and setting: the entry for `CC1OC(=O)[C@@H](C(C)C)NC(=O)C(C(C)C)OC(=O)[C@H](C(C)C)NC(=O)C(C)OC(=O)[C@@H](C(C)C)NC(=O)C(C(C)C)OC(=O)[C@H](C(C)C)NC(=O)C(C)OC(=O)[C@@H](C(C)C)NC(=O)C(C(C)C)OC(=O)[C@H](C(C)C)NC1=O` (some centres not stated) is “inactive”.
In the case of `CCCCCCCCCCCCCCCCOC[C@@H](COP(=O)([O-])OCC[N+](C)(C)C)OC(C)=O`, the activity change, negative = inhibition is 5.71% [at 6.83 µM].
Take `C=C1C([C@@H](O)C[C@H](C)C2O[C@@]3(CCCCO3)CC[C@H]2C)OC2CC[C@@]3(CC[C@@H](/C=C/[C@@H](C)C4CC(C)=C[C@]5(O4)O[C@H](C[C@@](C)(O)C(=O)O)CCC5O)O3)OC2[C@@H]1O` (some centres not stated): the activity change, negative = inhibition was 0.872% [at 4.99 µM].

Tested on in another experiment: not listed separately
Put plainly: Primary qHTS for small molecule stabilizers of the endoplasmic reticulum resident proteome: Secreted ER Calcium Modulated Protein (SERCaMP) assay (AID 1508630). Note: potency is the fitted concentration of half-maximal effect. The conditions noted are these: SH-SY5Y GLuc-SERCaMP (Gaussia luciferase released on ER calcium loss) secretion, thapsigargin, luminescence; series mostly up to 38.4 µM. In outline: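 GLuc-SERCaMP-expressing SH-SY5Y cells, pretreated 16 h with compound, are challenged with thapsigargin to empty ER calcium stores; after 4 h, coelenterazine is added directly to the medium and luminescence is imaged.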
With `CN(C(=O)Cc1ccc(Cl)c(Cl)c1)C(CN1CCCC1)c1cccc(N=C=S)c1` (configuration not stated), the Potency result is “inactive”.
The same measure, in the same setting: next, `CC1=C2CC3C(CC=C4C[C@@H](O)CC[C@@]43C)[C@@H]2CC[C@]12O[C@@H]1C[C@H](C)CN[C@H]1[C@H]2C` (some centres not stated): “inactive”.
As for `CC1CCC2C(C)C(=O)OC3O[C@]4(C)CCC1[C@@]32OO4` (some centres not stated), the Potency entry was “inactive”.
Regarding `CC(C)C[C@H](NC(=O)[C@H](Cc1ccccc1)NC(=O)CNC(=O)[C@@H](NC(=O)[C@@H](N)Cc1ccc(O)cc1)[C@H](C)O)C(=O)N[C@H](C(=O)O)[C@H](C)O`, the activity change, negative = inhibition was -27.9% [at 3.88 µM].
As for `O=C(NC1CCCCC1)c1cn(CCN2CCOCC2)c2cc(Cl)ccc2c1=O`, the Potency entry is “inactive”.
The same measure, in the same setting: next, `Nc1ncnc2c1ncn2[C@@H]1O[C@H](COP(=O)(O)CP(=O)(O)O)[C@@H](O)[C@H]1O`: “inactive”; `CO[C@@H]1C[C@@H](C[C@H]2CC[C@H](C)[C@@H]([C@@H](C)C(=O)O)O2)O[C@]2(O[C@](C)([C@H]3CC[C@@](C)(C4OC([C@H]5O[C@@](O)(CO)[C@H](C)C[C@@H]5C)C[C@@H]4C)O3)C[C@H]2C)[C@@H]1C` (some centres not stated): “inactive”.
`CC(C)[C@H](NC(=O)[C@H](CCC(=O)O)NC(=O)[C@H](Cc1ccccc1)NC(=O)[C@H](C)NC(=O)[C@@H](N)Cc1ccc(O)cc1)C(=O)N[C@H](C(=O)NCC(N)=O)C(C)C`: the activity change, negative = inhibition was -11.9% [at 3.88 µM].
With `CCCCC/C=C\C[C@@H](/C=C/C=C\C/C=C\CCCC(=O)O)OO`, the activity change, negative = inhibition is -39.3% [at 0.478 µM].
On the same count and under the same terms, the figure for `CCCCC[C@@H](/C=C/C=C\CCCCCCCC(=O)O)OO` is -19.4% [at 0.478 µM].
Turning to `COc1ccc2c(c1O)-c1cc(O)cc3c1[C@@H](C2)N(C)CC3`, the Potency entry is “inactive”.
On the same count and under the same terms, next, `NCC(CS(=O)(=O)O)c1ccc(Cl)cc1` (configuration not stated): “inactive”; `CCCC[C@@H](C)[C@@H](OC(=O)C[C@@H](CC(=O)O)C(=O)O)[C@H](C[C@@H](C)C[C@H](O)CCCC[C@@H](O)C[C@H](O)[C@H](C)N)OC(=O)C[C@H](CC(=O)O)C(=O)O`: “inactive”.
The same measure, in the same setting: next, `N#Cc1c(Oc2cccc(OS(=O)(=O)CCCC(F)(F)F)c2)cccc1C(F)(F)F`: “inactive”; `C[C@]12CCC3C(CC[C@H]4C[C@H](O)CC[C@]34C)[C@@H]1CC[C@@H]2C(=O)CO` (some centres not stated): “inactive”; `O[C@@H]1CCCC[C@@H]1N1CCC(c2ccccc2)CC1`: “inactive”.
As to `CCOC(=O)CN1C(=O)CC(C[C@@H](O)C2C[C@@H](C)C[C@H](C)C2=O)CC1=O` (some centres not stated), the Potency entry was “inactive”.
Consider `CC[C@H](C)[C@H](NC(=O)[C@H](CCCN=C(N)N)NC(=O)[C@H](CCCN=C(N)N)NC(=O)[C@H](CC(C)C)NC(=O)[C@H](Cc1ccccc1)NC(=O)CNC(=O)CNC(=O)[C@@H](N)Cc1ccc(O)cc1)C(=O)N[C@@H](CCCN=C(N)N)C(=O)N1CCC[C@H]1C(=O)N[C@@H](CCCCN)C(=O)N[C@@H](CC(C)C)C(=O)N[C@@H](CCCCN)C(=O)O`, for which the activity change, negative = inhibition was -25.4% [at 3.88 µM].
With `O[C@@H]1CCCN2C[C@@H](O)[C@@H](O)C12` (some centres not stated), the Potency entry was “inactive”.
For `CCCCC/C=C\C/C=C\C/C=C\CCCCCCC(=O)NCCO`, the activity change, negative = inhibition is -18.9% [at 3.88 µM].
Consider `Cc1[nH]c2ccc(Cl)cc2c1C1=CCNCC1`, for which the Potency is 35.5 µM (active).
As for H-YPFVEPI-OH, the activity change, negative = inhibition is -11.8% [at 3.88 µM].
Regarding `C[C@@H]1O[C@H](C[N+](C)(C)C)C[C@@H]1O`, the Potency result is “inactive”.
Turning to `CCc1cccc(CC)c1NC1=NCCN1`, the Potency result was “inactive”.
As to `O=C(O)CCC(CP(=O)(O)O)C(=O)O` (configuration not stated), the Potency entry was “inactive”.
Still for that read-out and setting: next, `C=CCN1CCC23c4c5ccc(O)c4OC2/C(=N/N=C2\CCC4(O)C6Cc7ccc(O)c8c7C4(CCN6CC=C)C2O8)CCC3(O)C1C5` (configuration not stated): “inactive”.
Regarding `COC[C@H]([C@@H](O)[C@@H](O)C(=O)NCC[C@@H](C)c1nc(/C=C/C[C@H]2OC3(C[C@H](O)[C@H]2C)OC([C@@H](C[C@@H](O)[C@@H](C)[C@@H](O)[C@@H](C)/C=C(C)/C(C)=C/C=C/C(C)=C\C#N)OC)[C@@H](OP(=O)(O)O)C3(C)C)co1)N(C)C` (some centres not stated), the activity change, negative = inhibition was 257% [at 1.51 µM].
On the same count and under the same terms, next, `CCCCCCCCCCCCCCCCOC[C@H](COP(=O)([O-])OCC[N+](C)(C)C)OC(C)=O`: -28.3% [at 3.88 µM].
With `CC(Cc1cccc(C(F)(F)F)c1)NCCCc1ccccc1` (configuration not stated), the Potency entry is “inactive”.
Same read-out and setting: next, `O=C1CSC(c2ccccc2Cl)c2cc(Cl)ccc2N1` (configuration not stated): “inactive”; `COc1cc(OC2CCN(C(C)=O)CC2)ccc1C(=O)N1CCC(N2C(=O)OCc3ccccc32)CC1`: “inactive”; `C/C=C1/C[N@@+]2(C)CC[C@]34C(=C(C=O)[C@H]1C[C@H]32)Nc1ccccc14`: “inactive”.
`CC(C)(C)NC[C@H](O)COc1cccc2[nH]c(C#N)cc12`: the Potency entry is “inactive”.
Still for that read-out and setting: next, `CNc1ccc2oc(C[C@H]3O[C@]4(CC[C@H]3C)O[C@H]([C@H](C)C(=O)c3ccc[nH]3)[C@H](C)C[C@H]4C)nc2c1C(=O)O`: “inactive”; `CC1OC(=O)[C@@H](C(C)C)NC(=O)C(C(C)C)OC(=O)[C@H](C(C)C)NC(=O)C(C)OC(=O)[C@@H](C(C)C)NC(=O)C(C(C)C)OC(=O)[C@H](C(C)C)NC(=O)C(C)OC(=O)[C@@H](C(C)C)NC(=O)C(C(C)C)OC(=O)[C@H](C(C)C)NC1=O` (some centres not stated): “inactive”.
On to `CCCCCCCCCCCCCCCCOC[C@@H](COP(=O)([O-])OCC[N+](C)(C)C)OC(C)=O`, for which the activity change, negative = inhibition was -29.1% [at 3.88 µM].
Turning to `C=C1C([C@@H](O)C[C@H](C)C2O[C@@]3(CCCCO3)CC[C@H]2C)OC2CC[C@@]3(CC[C@@H](/C=C/[C@@H](C)C4CC(C)=C[C@]5(O4)O[C@H](C[C@@](C)(O)C(=O)O)CCC5O)O3)OC2[C@@H]1O` (some centres not stated), the activity change, negative = inhibition was -21.6% [at 1.51 µM].
